Screens (PubChem)
PLAP act = activators of human placental alkaline phosphatase | purified PLAP enzyme, luminescent substrate read-out; hits give high values | activation fold at 20 µM | hit rate 1.2% among 96,000 | AID 696; in the data active means activation fold above about 2
Target sequence (P05187 whole entry, looked up): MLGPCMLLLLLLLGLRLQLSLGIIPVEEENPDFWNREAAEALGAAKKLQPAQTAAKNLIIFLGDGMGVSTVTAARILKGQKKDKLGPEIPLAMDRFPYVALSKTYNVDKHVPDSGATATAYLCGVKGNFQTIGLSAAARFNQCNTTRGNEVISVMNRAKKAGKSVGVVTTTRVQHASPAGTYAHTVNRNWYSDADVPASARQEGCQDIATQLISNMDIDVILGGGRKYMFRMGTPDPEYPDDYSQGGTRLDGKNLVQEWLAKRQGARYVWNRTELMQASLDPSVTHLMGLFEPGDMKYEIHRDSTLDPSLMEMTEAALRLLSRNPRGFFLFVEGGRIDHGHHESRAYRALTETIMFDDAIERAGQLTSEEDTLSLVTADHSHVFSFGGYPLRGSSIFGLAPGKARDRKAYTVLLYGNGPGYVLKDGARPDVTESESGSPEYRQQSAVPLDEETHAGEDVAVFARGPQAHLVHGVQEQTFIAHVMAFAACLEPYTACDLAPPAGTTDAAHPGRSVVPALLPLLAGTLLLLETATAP
Her2 expr inh = Her2 kinase expression inhibition. AID 645. SKBR-3 HER2 protein level, AlphaScreen, 18-24 h; hits give low values. hit rate 0.69% among 65,000. HER2 level % of control, % at 10 µM. P04626;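 active means HER2 level under 5% of the carrier-only control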;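 further: 100% = DMSO carrier and 0% = 500 nM PU-H71 HSP90 inhibitor; lower value means stronger loss of Her2 protein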
M1 antag = M1 muscarinic receptor (rat) antagonism. P08482. CHO-M1 cells, Fluo-4 calcium, ACh EC80 antagonist mode; hits give low values. B-score at 10 µM. hit rate 3.4% among 64,000. AID 628;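 active means calcium fluorescence response, raw or row-and-column corrected B-score, differing from the plate sample mean either way at a set confidence level, mostly lower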
Cav32 inh = blocks human Cav3.2 T-type calcium channel; O95180; Cav3.2-expressing cells, Fluo-4 calcium fluorescence FDSS; hits give low values; AID 449739; hit rate 4% among 100,000; B-score at 10 µM;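 active means single-dose well whose peak fluorescence ratio is a statistical outlier from its plate by either plate-standardised score or position-corrected B-score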
M1 ag = M1 muscarinic receptor agonism; CHO-M1 cells, Fluo-4 calcium fluorescence, agonist mode; hits give high values; hit rate 3% among 64,000; B-score at 10 µM;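 active means fluorescence rise, raw or as B-score row- and column-corrected plate score, outside the 99.7% band of its plate's samples, either direction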
An asterisk follows results filed as active; / = no result given. Sampled rows, rich in hits. Any-hit rate of the full collection: about 7.9%.

SMILES | PLAP act | Her2 expr inh | M1 antag | Cav32 inh | M1 ag
CCC1(C(=O)c2ccccc2)C2c3cc(Br)ccc3OC(=O)C21C(=O)N1CCOCC1 (stereo not given) | 1.5 | / | / | -4.3* | /
CCN(CC)CCN(C(=O)Cn1nnc(-c2ccc(OC)c(OC)c2)n1)C(C(=O)NC1CCCC1)c1ccc(F)cc1 (stereo not given) | 1.4 | / | / | -0.53 | /
c1ccc(-c2noc(CSc3nnnn3C3CCCCC3)n2)cc1 | 1 | 92 | 0.22 | -5.7* | -0.039
O=C(COc1ccc(Cl)cc1)N/N=C/CCc1ccccc1 | 1 | / | / | 0.17 | /
Cc1cnc(-c2nnc(N(C)C(=O)c3ccncc3)s2)cn1 | / | 86 | 0.061 | / | 0.63
Cc1ccc(-c2noc(CCC(=O)Nc3ccc4c(c3)OCO4)n2)cc1 | 0.9 | 98 | 0.85 | 0.035 | -0.8
Cc1ccc(S(=O)(=O)N2CCCC2C(=O)Nc2nc3ccccc3s2)cc1 (stereo not given) | 1 | 74 | -0.13 | -2.6 | -0.017
CCOc1cc(-c2cc(-c3ccc(N)cc3)nc(N)c2C#N)ccc1O | 0.9 | 92 | -0.16 | 0.19 | 0.0068
O=C(Nc1ccc(N2CCOCC2)cc1)c1ccc(Cl)nc1 | 0.9 | / | / | 0.7 | /
CCOC(=O)Cn1c(=NC(=O)CSC(C)=O)sc2ccccc21 | 1.1 | 65 | 0.064 | -9.4* | -0.043
C/C(CC(=O)Nc1cccc(Cl)c1)=N\NC(=O)Cc1ccc(Cl)cc1 | 0.9 | / | / | -9.1* | /
O=C1CC(SCc2nc3ccccc3[nH]2)C(=O)N1c1ccc(Cl)cc1 (stereo not given) | 1.4 | / | / | -4.9* | /
Cc1ccccc1NC(=O)CSc1nc(N)c(C#N)c(-c2cccs2)c1C#N | 1.1 | 88 | 0.39 | 0.51 | -0.64
COc1ccccc1NC(=S)N(CCc1nc2cc(C)c(C)cc2[nH]1)Cc1cccnc1 | 1.7 | / | / | -0.11 | /
COc1ccc2sc(NC(=O)CC(C)C)nc2c1 | 0.9 | -19* | -0.63 | -1.3 | 0.24
Cc1ccc(NC(=S)NNC(=O)c2nn(C)c(C)c2Cl)cc1 | 2.3* | / | / | / | /
COc1cccc(N2CCN(Cc3ccsc3)CC2)c1 | 1.2 | / | / | / | /
COCCCn1c(SCc2cc(=O)[nH]c3ccccc23)nnc1-c1ccco1 | 0.9 | 106 | 0.5 | 0.0043 | -0.42
CC(C)COc1ccc(CNC(=S)NCc2ccccc2)cc1 | 0.8 | / | / | -5.6* | /
Cc1ccc(COn2c(-c3ccc(Cl)cc3Cl)nc3ncccc32)cc1 | 1.4 | / | / | -5.4* | /
COC(=O)C1=C(N)c2c(F)cccc2C1(C#N)c1ccc(F)cc1 (stereo not given) | 0.8 | / | / | -5.6* | /
Cc1ccccc1N(CC(=O)N/N=C/c1ccc(N(C)C)cc1)C(=O)c1ccccc1 | 1.8 | / | / | -4.5* | /
CC(C)NC(=O)c1onc(CSc2ccc(Cl)cc2)c1C(=O)NC(C)C | / | / | / | -3.7 | /
CCCCc1ccc(NS(=O)(=O)N(C)C)cc1 | 0.9 | 91 | / | -4.3* | /
CC(C(=O)NC1CCCC1)N(C(=O)c1ccc(-c2ccccc2)[nH]1)c1ccccc1F (stereo not given) | 1.2 | / | / | -6* | /
SMILES | PLAP act | Her2 expr inh | M1 antag | Cav32 inh | M1 ag
CCOC(=O)c1nnn(CC(=O)N2N=C(c3cccc4ccccc34)CC2c2ccccc2)c1C(=O)OCC (stereo not given) | / | / | / | -5.5* | /
CCc1cccc(NC(=O)CN(c2ccc(OC)cc2)S(=O)(=O)c2c(C)n[nH]c2C)c1 | 2.4* | 76 | 0.15 | -4.2* | 2.7
Cc1csc(NC(C)c2nc3cc(Cl)c(Cl)cc3n2CCCO)n1 (stereo not given) | / | / | / | -0.11 | /
O=C(O)CCc1nc(-c2ccccc2)no1 | 0.8 | 103 | 0.42 | -0.56 | -0.98
CCN1C(=O)N(C)[C@@H](c2ccccc2)C(C(=O)OC)=C1C | / | / | / | 0.38 | /
CCOC(=O)C1CCN(c2nc3ccccc3nc2C(C#N)C(=O)NCCc2ccccc2)CC1 (stereo not given) | / | 69 | -0.73 | / | 33*
CCOc1cccc(NC(=O)C2CC(=O)N(C)C(=Nc3ccccc3)S2)c1 (stereo not given) | 1.1 | 74 | -0.99 | -4.5* | 1.4
Cn1nc(-c2ccc(C(=O)Nc3cccc(Cl)c3)cc2)c2ccccc2c1=O | 0.9 | / | / | 0.44 | /
Cc1cc(C)cc(NC(=O)C2(c3ccccc3)CC2(Cl)Cl)c1 (stereo not given) | 1.1 | / | / | -6.1* | /
Cc1cccc(CCNC(=O)c2nnc(Cc3ccc(Cl)cc3)o2)c1 | / | 76 | 0.0052 | / | -0.024
O=c1cc(NC2CCCCC2)c2ccccc2o1 | 0.6 | / | / | 1.5 | /
COc1ccccc1NC(=O)CC1COc2ccccc2O1 (stereo not given) | 0.9 | / | / | -0.45 | /
O=C(Nc1cccc2cccnc12)c1ccc2c(c1)OCCO2 | 0.9 | / | / | -4.5* | /
Cc1nn(C)c(C)c1S(=O)(=O)N(CC(=O)N1CCc2ccccc2C1)c1ccc(C(C)C)cc1 | 1.4 | / | / | -4.8* | /
CCOc1ccc(C2=NNC(c3cccs3)=Nc3ccc(OC)cc32)cc1 | / | / | / | -4.9* | /
CCn1cc(C(=O)OCC(=O)OC2CC(C)CCC2C(C)C)c(=O)c2ccc(C)nc21 (stereo not given) | 1.4 | 40 | -0.15 | -6.4* | -0.44
Cc1ccc(-c2nnc(N3CCN(C(=O)COc4ccccc4)CC3)c3ccccc23)cc1 | 1.6 | / | / | -7.4* | /
COc1ccc(NC(=O)COC(=O)c2ccc(N3CCCC3=O)cc2)cc1OC | 0.8 | 115 | 0.52 | -12* | -0.034
c1ccc(OCCSc2nnnn2-c2ccccc2)cc1 | 0.7 | 132 | -0.37 | -6* | -0.44
O=C(/C=C/c1cc([N+](=O)[O-])ccc1OC(F)F)NCc1ccc(F)cc1 | 0.7 | / | / | -6.1* | /
COCCNC(=O)c1ccc2c(=O)n(Cc3ccco3)c(SCC(=O)NC3CCCC3)nc2c1 | 2.2* | / | / | 1.9 | /
O=C(Nc1ccccc1Cl)c1cccc(NS(=O)(=O)c2ccccc2)c1 | 1.4 | / | / | -1.7 | /
O=C(NCc1ccncc1)C1CCCCC1 | 0.9 | / | / | -0.33 | /
CC1(C)C(N(O)C(=O)Nc2ccc(Cl)cc2)N(c2ccc(Cl)cc2)C(=O)N1CC(=O)NN (stereo not given) | 2* | / | / | -1.8 | /
COc1ccc(C(=O)Nc2ccc3oc(-c4cccc(Cl)c4)cc(=O)c3c2O)cc1 | / | / | / | -0.73 | /
SMILES | PLAP act | Her2 expr inh | M1 antag | Cav32 inh | M1 ag
O=S(=O)(NCCSc1ccc(Cl)cc1)c1ccc2c(c1)OCCO2 | 1 | 91 | 0.5 | -8.7* | 0.6
O=C(NC1CCCC1)C(c1ccncc1)N(Cc1ccccc1)C(=O)Cc1cccs1 (stereo not given) | 1.1 | / | / | 0.61 | /
Cc1[nH]nc2ncc(C(=O)c3ccccc3O)cc12 | 2.1* | 178 | 0.12 | / | -1.1
CC1(C)CC(=O)C(C=NCC2CCN(C(=O)Nc3ccc(Cl)c(Cl)c3)CC2)=C(O)C1 | 0.9 | / | / | -3.3* | /
S=c1[nH]nc(-c2cc(-c3ccco3)[nH]n2)n1-c1ccccc1 | 2.1* | / | / | 2 | /
CCN1CC(O)=C(c2nc3ccccc3s2)C1=N | 2.1* | / | / | -0.0067 | /
Cc1csc(NC(=O)CNS(=O)(=O)c2cccs2)n1 | 2* | 81 | -0.57 | -0.29 | -0.16
